Measurements reported in PMC7862700, “An all-to-all approach to the identification of sequence-specific readers for epigenetic DNA modifications on cytosine”.

What was measured:
Test in all cases: DAPPL (digital affinity profiling via proximity ligation, sequencing); 10 mM Tris-HCl pH 7.5, 50 mM NaCl, 1 mM DTT, 4% glycerol, room temperature, 30 min; GST-TFs on glutathione beads, 16-mer random dsDNA library, 0.1% formaldehyde crosslink after washing; high values mean tight binding
Conditions in all cases: protein: recombinant; tags: N-terminal GST; dsDNA, one strand shown
[1] = biological target: T1, FEV (Homo sapiens, UniProt Q99581 1-238)
T1 sequence: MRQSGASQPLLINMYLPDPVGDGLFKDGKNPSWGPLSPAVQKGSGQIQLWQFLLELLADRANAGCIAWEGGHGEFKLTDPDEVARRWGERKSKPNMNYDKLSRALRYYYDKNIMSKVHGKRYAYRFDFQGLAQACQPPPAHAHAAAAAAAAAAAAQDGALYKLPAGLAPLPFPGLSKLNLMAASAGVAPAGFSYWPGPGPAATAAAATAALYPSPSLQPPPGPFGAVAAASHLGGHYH
Summary of the method: (§1)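 Yeast served to express human transcription factors as GST fusions, which were then captured on glutathione beads and labelled with DNA barcodes. Pooled with a tag-only sample, they were incubated with 200 nmole of a 16-mer random double-stranded DNA library for 30 min at room temperature in Tris/NaCl/DTT/glycerol buffer, washed, crosslinked with 0.1% formaldehyde, ligated by proximity, amplified by PCR and sequenced. Dividing each hexamer's read frequency for a factor by its frequency for the tag-only sample gives the binding signal.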

[2] = biological target: ETV5 (Homo sapiens, UniProt P41161 1-510)
Sequence of ETV5 (P41161 whole entry): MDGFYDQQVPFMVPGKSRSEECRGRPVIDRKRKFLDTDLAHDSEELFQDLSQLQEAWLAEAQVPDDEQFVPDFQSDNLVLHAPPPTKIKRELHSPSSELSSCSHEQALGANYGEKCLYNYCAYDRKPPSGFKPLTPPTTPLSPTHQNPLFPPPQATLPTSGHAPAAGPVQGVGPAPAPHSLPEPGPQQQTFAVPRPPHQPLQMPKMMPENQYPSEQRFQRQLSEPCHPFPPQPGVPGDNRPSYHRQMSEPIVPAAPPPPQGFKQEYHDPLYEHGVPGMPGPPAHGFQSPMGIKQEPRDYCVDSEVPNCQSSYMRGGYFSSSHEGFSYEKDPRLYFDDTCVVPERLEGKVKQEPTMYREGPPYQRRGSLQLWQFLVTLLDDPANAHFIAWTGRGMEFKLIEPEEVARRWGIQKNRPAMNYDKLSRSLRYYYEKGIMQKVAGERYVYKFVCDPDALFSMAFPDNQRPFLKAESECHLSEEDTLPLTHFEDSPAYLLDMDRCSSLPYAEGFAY
Summary of the method: as §1

[3] = biological target: T2, SPIC (Homo sapiens, UniProt Q8N5J4 1-248)
T2 sequence: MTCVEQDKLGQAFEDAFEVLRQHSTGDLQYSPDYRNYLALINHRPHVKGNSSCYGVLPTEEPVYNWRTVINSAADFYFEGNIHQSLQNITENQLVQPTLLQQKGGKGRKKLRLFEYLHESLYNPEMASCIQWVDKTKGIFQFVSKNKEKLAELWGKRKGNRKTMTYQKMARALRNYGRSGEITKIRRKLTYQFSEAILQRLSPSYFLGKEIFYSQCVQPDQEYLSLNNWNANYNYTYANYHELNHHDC
Summary of the method: as §1

[4] = biological target: ELF4 (Homo sapiens, UniProt Q99607 1-663)
Sequence of ELF4 (Q99607 whole entry): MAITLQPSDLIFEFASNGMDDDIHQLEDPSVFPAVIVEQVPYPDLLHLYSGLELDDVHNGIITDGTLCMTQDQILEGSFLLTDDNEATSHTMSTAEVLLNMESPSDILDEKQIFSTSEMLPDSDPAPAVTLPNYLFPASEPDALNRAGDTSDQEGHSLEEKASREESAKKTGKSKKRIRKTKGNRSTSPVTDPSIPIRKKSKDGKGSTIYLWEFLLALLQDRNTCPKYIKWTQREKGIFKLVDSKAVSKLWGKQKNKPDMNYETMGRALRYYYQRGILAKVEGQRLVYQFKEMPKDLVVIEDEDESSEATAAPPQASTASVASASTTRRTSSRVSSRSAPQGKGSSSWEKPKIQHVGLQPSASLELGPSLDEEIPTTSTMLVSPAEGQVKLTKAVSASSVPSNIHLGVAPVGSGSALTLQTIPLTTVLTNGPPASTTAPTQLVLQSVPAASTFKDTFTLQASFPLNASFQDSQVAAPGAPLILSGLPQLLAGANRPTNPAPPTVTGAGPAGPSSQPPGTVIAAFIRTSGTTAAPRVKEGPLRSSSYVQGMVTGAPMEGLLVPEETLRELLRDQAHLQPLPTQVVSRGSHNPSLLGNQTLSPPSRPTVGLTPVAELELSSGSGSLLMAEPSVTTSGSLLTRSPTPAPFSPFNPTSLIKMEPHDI
Summary of the method: as §1

[5] = biological target: T3, ELK4 (Homo sapiens, UniProt P28324-2 1-405)
T3 sequence: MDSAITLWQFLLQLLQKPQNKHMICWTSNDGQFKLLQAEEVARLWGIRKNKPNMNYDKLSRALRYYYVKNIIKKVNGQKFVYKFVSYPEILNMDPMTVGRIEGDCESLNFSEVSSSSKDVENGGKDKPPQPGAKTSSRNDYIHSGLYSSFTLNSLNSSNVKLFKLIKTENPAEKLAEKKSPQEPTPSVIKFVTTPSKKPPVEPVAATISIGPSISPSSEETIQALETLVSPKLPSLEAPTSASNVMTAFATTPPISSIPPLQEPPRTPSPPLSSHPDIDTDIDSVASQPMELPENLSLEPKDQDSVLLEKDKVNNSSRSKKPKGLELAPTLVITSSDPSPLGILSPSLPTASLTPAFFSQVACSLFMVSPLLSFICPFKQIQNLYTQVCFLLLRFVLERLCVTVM
Summary of the method: as §1

[6] = biological target: T4, ETV2 (Homo sapiens, UniProt O00321 1-342)
T4 sequence: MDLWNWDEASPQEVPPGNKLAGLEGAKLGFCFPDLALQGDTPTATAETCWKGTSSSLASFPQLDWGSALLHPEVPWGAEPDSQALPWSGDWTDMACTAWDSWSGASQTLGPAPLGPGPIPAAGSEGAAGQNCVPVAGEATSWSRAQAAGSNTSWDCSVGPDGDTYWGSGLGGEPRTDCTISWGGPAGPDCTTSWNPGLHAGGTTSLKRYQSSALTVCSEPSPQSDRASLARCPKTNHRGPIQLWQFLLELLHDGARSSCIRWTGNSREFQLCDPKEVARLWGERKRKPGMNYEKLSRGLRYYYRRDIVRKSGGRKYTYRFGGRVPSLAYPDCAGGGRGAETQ
Summary of the method: as §1

[7] = biological target: T5, ELF3 (Homo sapiens, UniProt P78545 1-371)
T5 sequence: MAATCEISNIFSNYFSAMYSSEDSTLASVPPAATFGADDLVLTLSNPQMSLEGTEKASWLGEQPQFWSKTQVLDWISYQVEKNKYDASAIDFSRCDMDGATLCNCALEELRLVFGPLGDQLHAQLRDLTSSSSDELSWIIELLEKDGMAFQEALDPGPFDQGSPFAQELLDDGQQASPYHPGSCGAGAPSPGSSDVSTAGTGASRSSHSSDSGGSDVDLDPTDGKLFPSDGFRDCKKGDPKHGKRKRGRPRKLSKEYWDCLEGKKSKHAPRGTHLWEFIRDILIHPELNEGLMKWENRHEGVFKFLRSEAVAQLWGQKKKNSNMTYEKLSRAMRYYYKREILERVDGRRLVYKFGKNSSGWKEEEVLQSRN
Summary of the method: as §1

[8] = biological target: ETV1 (Homo sapiens, UniProt P50549 1-477)
Sequence of ETV1 (P50549 whole entry): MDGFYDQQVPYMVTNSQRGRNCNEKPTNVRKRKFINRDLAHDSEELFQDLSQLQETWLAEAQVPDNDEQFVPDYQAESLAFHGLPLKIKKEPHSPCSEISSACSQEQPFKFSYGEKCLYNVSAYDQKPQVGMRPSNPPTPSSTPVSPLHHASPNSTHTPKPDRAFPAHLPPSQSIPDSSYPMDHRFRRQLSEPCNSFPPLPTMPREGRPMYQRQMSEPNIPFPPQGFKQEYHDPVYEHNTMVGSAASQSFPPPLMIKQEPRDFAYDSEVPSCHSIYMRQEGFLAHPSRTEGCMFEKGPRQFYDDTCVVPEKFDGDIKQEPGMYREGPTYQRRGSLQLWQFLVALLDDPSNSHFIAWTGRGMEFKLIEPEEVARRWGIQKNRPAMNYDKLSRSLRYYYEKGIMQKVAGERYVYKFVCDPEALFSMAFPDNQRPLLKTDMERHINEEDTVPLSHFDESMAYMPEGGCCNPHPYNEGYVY
Summary of the method: as §1

[9] = biological target: T6, ERF (Homo sapiens, UniProt P50548 1-548)
T6 sequence: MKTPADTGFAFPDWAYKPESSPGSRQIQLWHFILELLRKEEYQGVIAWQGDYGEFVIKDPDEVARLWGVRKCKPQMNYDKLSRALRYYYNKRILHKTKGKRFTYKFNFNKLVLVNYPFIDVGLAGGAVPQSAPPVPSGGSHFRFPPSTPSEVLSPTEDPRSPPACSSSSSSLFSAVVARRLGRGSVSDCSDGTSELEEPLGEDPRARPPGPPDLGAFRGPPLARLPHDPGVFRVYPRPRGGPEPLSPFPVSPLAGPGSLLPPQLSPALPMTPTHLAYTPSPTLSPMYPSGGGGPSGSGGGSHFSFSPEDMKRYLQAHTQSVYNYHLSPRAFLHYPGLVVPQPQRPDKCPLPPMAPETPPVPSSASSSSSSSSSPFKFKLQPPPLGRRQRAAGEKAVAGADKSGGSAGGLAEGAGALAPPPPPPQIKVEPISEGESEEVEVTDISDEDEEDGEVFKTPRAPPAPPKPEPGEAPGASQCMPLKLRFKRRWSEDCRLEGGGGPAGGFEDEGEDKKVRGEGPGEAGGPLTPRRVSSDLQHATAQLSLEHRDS
Summary of the method: as §1

[10] = biological target: T7, ETV3L (Homo sapiens, UniProt Q6ZN32 1-361)
T7 sequence: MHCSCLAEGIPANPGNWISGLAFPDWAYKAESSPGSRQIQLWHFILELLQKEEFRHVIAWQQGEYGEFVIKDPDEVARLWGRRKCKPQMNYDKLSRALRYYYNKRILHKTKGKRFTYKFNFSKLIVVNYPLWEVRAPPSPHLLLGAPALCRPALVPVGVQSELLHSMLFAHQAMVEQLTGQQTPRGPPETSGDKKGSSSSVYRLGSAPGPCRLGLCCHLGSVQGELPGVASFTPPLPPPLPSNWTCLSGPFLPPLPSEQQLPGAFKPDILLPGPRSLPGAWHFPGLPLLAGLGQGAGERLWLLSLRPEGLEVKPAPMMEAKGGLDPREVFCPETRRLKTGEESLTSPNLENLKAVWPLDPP
Summary of the method: as §1

[11] = biological target: T8, ETS2 (Homo sapiens, UniProt P15036 1-469)
T8 sequence: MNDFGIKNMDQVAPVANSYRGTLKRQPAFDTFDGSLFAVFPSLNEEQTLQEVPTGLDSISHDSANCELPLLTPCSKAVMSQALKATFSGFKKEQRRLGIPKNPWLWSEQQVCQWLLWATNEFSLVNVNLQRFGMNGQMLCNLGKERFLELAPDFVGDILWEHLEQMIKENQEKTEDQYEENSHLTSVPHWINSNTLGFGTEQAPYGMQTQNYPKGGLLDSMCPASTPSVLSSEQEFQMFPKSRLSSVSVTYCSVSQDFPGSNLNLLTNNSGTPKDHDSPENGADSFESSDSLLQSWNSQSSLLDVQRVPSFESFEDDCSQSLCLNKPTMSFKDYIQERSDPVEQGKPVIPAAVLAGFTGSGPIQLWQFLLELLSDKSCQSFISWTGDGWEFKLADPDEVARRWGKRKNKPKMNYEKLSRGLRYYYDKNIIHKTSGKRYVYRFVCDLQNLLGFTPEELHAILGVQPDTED
Summary of the method: as §1

[12] = biological target: T9, SPDEF (Homo sapiens, UniProt O95238 1-335)
T9 sequence: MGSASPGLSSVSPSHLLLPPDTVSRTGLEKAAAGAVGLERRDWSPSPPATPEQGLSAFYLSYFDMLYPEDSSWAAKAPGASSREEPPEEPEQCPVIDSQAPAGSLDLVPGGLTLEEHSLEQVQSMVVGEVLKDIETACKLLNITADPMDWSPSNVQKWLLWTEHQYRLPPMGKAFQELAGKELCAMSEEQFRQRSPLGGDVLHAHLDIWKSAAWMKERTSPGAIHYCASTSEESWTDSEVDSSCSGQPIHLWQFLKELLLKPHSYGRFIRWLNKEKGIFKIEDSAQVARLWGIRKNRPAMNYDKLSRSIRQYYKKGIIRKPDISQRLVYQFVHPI
Summary of the method: as §1

[13] = biological target: T10, ETV7 (Homo sapiens, UniProt Q9Y603 1-341)
T10 sequence: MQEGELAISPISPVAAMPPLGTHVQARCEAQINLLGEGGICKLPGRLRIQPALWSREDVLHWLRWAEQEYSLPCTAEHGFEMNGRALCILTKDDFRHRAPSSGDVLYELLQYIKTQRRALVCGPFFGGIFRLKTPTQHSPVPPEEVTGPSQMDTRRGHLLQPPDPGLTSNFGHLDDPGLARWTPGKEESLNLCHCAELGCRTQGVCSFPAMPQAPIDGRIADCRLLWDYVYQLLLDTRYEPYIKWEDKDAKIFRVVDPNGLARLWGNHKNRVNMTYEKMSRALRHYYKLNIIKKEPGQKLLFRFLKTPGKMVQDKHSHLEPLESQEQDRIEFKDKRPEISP
Summary of the method: as §1

[14] = biological target: T11, ETV3 (Homo sapiens, UniProt P41162-2 1-143)
T11 sequence: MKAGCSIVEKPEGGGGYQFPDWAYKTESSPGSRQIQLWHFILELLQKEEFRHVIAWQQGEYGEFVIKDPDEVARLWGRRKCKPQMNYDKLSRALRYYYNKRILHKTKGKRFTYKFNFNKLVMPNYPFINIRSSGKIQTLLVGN
Summary of the method: as §1

[15] = biological target: ETV6 (Homo sapiens, UniProt P41212 1-452)
Sequence of ETV6 (P41212 whole entry): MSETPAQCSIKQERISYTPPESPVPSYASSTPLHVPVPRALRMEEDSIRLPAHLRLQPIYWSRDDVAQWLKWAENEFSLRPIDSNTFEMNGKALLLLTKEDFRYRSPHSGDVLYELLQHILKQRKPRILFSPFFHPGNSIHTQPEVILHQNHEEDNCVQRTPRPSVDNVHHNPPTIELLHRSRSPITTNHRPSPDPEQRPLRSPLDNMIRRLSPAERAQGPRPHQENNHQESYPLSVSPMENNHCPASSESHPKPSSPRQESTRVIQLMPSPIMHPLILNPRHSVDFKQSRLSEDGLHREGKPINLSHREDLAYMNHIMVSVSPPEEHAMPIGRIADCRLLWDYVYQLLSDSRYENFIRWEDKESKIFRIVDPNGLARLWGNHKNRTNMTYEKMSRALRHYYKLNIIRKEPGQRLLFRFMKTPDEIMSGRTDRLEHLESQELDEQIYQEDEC
Summary of the method: as §1

[16] = biological target: T12, ELF5 (Homo sapiens, UniProt Q9UKW6-2 1-255)
T12 sequence: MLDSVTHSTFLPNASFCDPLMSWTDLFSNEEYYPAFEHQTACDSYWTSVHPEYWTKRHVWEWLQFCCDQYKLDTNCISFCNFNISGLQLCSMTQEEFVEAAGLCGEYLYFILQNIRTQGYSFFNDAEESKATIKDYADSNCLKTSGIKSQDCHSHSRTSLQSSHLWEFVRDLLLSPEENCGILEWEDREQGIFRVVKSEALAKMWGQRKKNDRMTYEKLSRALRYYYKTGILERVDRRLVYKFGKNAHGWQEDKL
Summary of the method: as §1

Sequence	binding signal [1]	binding signal [2]	binding signal [3]	binding signal [4]	binding signal [5]	binding signal [6]	binding signal [7]	binding signal [8]	binding signal [9]	binding signal [10]	binding signal [11]	binding signal [12]	binding signal [13]	binding signal [14]	binding signal [15]	binding signal [16]
CGCTTG	1.08 fold enrichment (6-mer frequency, TF over GST control)	1.06 fold enrichment (6-mer frequency, TF over GST control)	1.16 fold enrichment (6-mer frequency, TF over GST control)	1.01 fold enrichment (6-mer frequency, TF over GST control)	1 fold enrichment (6-mer frequency, TF over GST control)	1.07 fold enrichment (6-mer frequency, TF over GST control)	1.2 fold enrichment (6-mer frequency, TF over GST control)	1.15 fold enrichment (6-mer frequency, TF over GST control)	1.06 fold enrichment (6-mer frequency, TF over GST control)	1.01 fold enrichment (6-mer frequency, TF over GST control)	1.22 fold enrichment (6-mer frequency, TF over GST control)	1.09 fold enrichment (6-mer frequency, TF over GST control)	1.01 fold enrichment (6-mer frequency, TF over GST control)	1.06 fold enrichment (6-mer frequency, TF over GST control)	1.11 fold enrichment (6-mer frequency, TF over GST control)	–
CATATC	1.4 fold enrichment (6-mer frequency, TF over GST control)	1.36 fold enrichment (6-mer frequency, TF over GST control)	1.23 fold enrichment (6-mer frequency, TF over GST control)	1.29 fold enrichment (6-mer frequency, TF over GST control)	1.24 fold enrichment (6-mer frequency, TF over GST control)	1.41 fold enrichment (6-mer frequency, TF over GST control)	1.28 fold enrichment (6-mer frequency, TF over GST control)	1.41 fold enrichment (6-mer frequency, TF over GST control)	1.42 fold enrichment (6-mer frequency, TF over GST control)	1.38 fold enrichment (6-mer frequency, TF over GST control)	1.36 fold enrichment (6-mer frequency, TF over GST control)	1.76 fold enrichment (6-mer frequency, TF over GST control)	1.24 fold enrichment (6-mer frequency, TF over GST control)	1.32 fold enrichment (6-mer frequency, TF over GST control)	1.26 fold enrichment (6-mer frequency, TF over GST control)	1.32 fold enrichment (6-mer frequency, TF over GST control)
